Compound activity as filed in PubChem.
Hsp70 activator: Hsp70 transcriptional activation, primary screen; HeLa Hsp70 promoter luciferase reporter, luminescence; scaled: vehicle 0, proteasome-inhibitor control 100%; activation, % at 10 µM; 0.04% of 200,000 active; AID 1203;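 active = activation above the mean across all tested compounds plus 3 SD, cutoff set per campaign, cut at about 5.5% in these data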;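 also: 100% = MG132 at 30 µM as the positive control and 0% = DMSO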
TNF death inh: TNF-alpha cell death inhibition in Jurkat FADD-/- cells; Jurkat FADD-/- TNF necroptosis rescue, ATP luminescence, 24 h; 0 = TNF only, 100 = no-TNF cells; activation (protection from cell death), % at 10 µM; 0.068% of 220,000 active; AID 463075;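 active = activation, meaning protection from cell death, of at least 50% relative to plate controls; inactive = activation below 50%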;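 also: necroptosis triggered by 40 ng/mL TNF-alpha added together with compound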
zVAD death inh: blocks zVAD induced death of L929 cells; L929 zVAD necroptosis rescue, ATP luminescence, 24 h; with zVAD 60 µM; viability rescue, % at 10 µM; 0.38% of 220,000 active; AID 1377;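 active = activation, scaled between plate controls, above about 75%, limit read from the data; inactive = activation under that limit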;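 also: 0% = zVAD with DMSO and 100% = DMSO alone without zVAD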
HSF1 activator: increases HSF-1 driven luciferase reporter signal; NIH3T3-HGL HSF-1 luciferase reporter, MG132, 8 h; 100% = twice DMSO control signal; activation, % at 9 µM; 1.7% of 300,000 active;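 active = mean replicate activation of at least 50% with a set share of replicates each reaching 50%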;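 also: 0% = median of the neutral control wells and 100% = twice that signal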
Starred values were filed as active, the others as inactive; / = no result shown. Compounds with a hit are over-represented: about 1.9% of the library has one in this group of screens.

SMILES	Hsp70 activator	TNF death inh	zVAD death inh	HSF1 activator
O=C(CN1CCOCC1)NCc1cc([N+](=O)[O-])ccc1O	/	/	/	17.2
Cc1ccc(/C=C2\SC(=S)N(CCC(=O)NNC(=O)c3ccncc3)C2=O)cc1	/	2.4	0.4	-3.3
COc1cnn(-c2cc(Oc3ccc(C)cc3)ncn2)c(=O)c1Cl	-0.1	-1.5	0.7	94.5*
COc1ccc(C(=O)/C=C/c2cc(C(=O)O)cc3c2OCOC3)c(O)c1	/	-8.1	0.3	94.9*
COc1ccc(C2CC(c3cccs3)=NN2c2nc(-c3ccccc3)cs2)cc1OC (centres undefined)	-0.4	-0.5	-0.1	92.8*
Cc1cccc(NC(=O)c2ccccc2O)c1C	-0.2	-2.5	-0.9	123.9*
CC(C)(C)Nc1nc2cc([N+](=O)[O-])ccc2o1	/	8.7	0.9	6.6
COc1ccccc1/C=C/C(=O)NC(=S)Nc1ccccn1	/	/	/	65.5*
COc1ccc(CNC2CCCc3ccccc32)cc1OC (centres undefined)	-0.2	2.1	0.3	-5.9
COc1ccc(-c2cn3cc(C)ccc3n2)cc1Br	-0.1	1.2	0.6	65.7*
Cc1cc(C(=O)CSc2nc3ccccc3o2)c(C)n1C1CC1	0.0	-4.1	-0.6	62.7*
Cn1c(=O)c2c(nc(N/N=C/c3ccc(OC(=O)c4ccco4)cc3)n2Cc2ccc(F)cc2)n(C)c1=O	-0.4	-0.6	4.8	55.5*
CCCn1c(O)c(N=NC(=O)c2ccco2)c2ccccc21	0.2	0.2	0.0	-64.6
Cc1cccc(-c2nc3sc(C)cc3c(=O)o2)c1	-0.4	-0.7	3.7	-4.2
CC(=O)OC(C(=O)NC1CCCCC1)c1ccc(Cl)c(Cl)c1 (centres undefined)	-0.2	69.5*	2.7	2.0
CCC(=O)N1CCN(c2ccc(NC(=O)COc3ccc(CC)cc3)cc2)CC1	/	/	/	67.2*
O=C(C#Cc1ccccc1)c1ccc([N+](=O)[O-])cc1	-0.3	-12.3	0.4	60.6*
COc1ccc(C(C)(C)C)cc1NC(=O)c1cc(S(=O)(=O)N(C)C)ccc1N1CCCC1	-0.5	4.0	2.7	5.3
Cc1ccccc1CCN(C(=O)Cn1nnc2ccccc21)C(C(=O)NCC1CCCO1)c1nc2ccccc2n1C (centres undefined)	-0.1	1.7	-0.1	-1.4
CC(/C=N/NC(=O)c1ccco1)=C\c1ccccc1	-0.1	-2.5	0.8	55.1*
O=C(Nc1ccccc1Cl)c1cc2ccccc2o/c1=N\O	/	/	/	72.4*
Cc1ccc2oc(-c3cccc(N)c3)nc2c1	0.1	-3.1	0.9	70.2*
OCCNC1=NCCN1	-0.3	-0.4	1.4	-3.4
COc1ccc(C2=NN(C(C#N)c3ccc(OC)c(OC)c3)C(c3ccccc3)C2)cc1 (centres undefined)	0.4	-1.0	0.6	90.2*
Cc1ccc(CN2CCSc3sccc3C2=O)cc1	-0.2	83.3*	12.4	14.0
SMILES	Hsp70 activator	TNF death inh	zVAD death inh	HSF1 activator
COc1ccc(/C=C2\SC(=S)N(CCCC(=O)Nc3ccc(O)cc3)C2=O)cc1	/	-6.5	4.4	-37.5
C/C(CC(=O)Nc1ccc(C)c(Cl)c1)=N\NC(=O)Cc1cnc(N)s1	-0.3	0.5	8.4	61.1*
Fc1ccc(Sc2nc(-c3ccccc3)nnc2C(F)(F)F)cc1	0.0	-22.8	39.3	66.5*
CCCCc1ccc(NC(=O)CSC2=NN3CCCC(=O)N=C3S2)cc1	/	/	/	12.5
CC1(C)Cc2c(C#N)c(N3CCCC3)nc(-c3ccco3)c2CO1	0.0	0.2	2.4	110.6*
COc1cc(/C=N/NC(=O)c2cccs2)ccc1O	/	2.6	43.8	41.0
O=C1CC(NS(=O)(=O)c2cc(F)ccc2F)CN1c1cccc(F)c1 (centres undefined)	/	/	/	2.8
Cc1ccnc(Sc2ccc([N+](=O)[O-])cc2[N+](=O)[O-])n1	0.3	-15.0	1.8	130.9*
O=[N+]([O-])c1ccc(Sc2nc3ccccc3o2)c([N+](=O)[O-])c1	-0.1	-25.7	0.9	230.3*
Nc1nc(NCCc2ccccc2)nc(NCc2ccccc2)c1[N+](=O)[O-]	/	/	/	-6.0
Cc1ccc(CSc2nnc(-c3ccco3)o2)cc1	0.1	46.3	1.0	36.7
CCCn1c(N)c(Sc2ccc(C)cc2)c(=O)n(CCC)c1=O	-0.2	-1.0	0.8	72.8*
O=C(NC(=S)Nc1ccc2c(c1)OCCO2)c1ccccc1F	-0.2	-0.7	1.3	86.4*
COc1cccc(C(=O)NCCS(=O)(=O)NCCc2ccccc2)c1	/	/	/	58.6*
Brc1ccc2[nH]c3c(N4CCc5ccccc5C4)ncnc3c2c1	-0.4	-7.5	-0.1	57.9*
O=c1c(-c2nn[nH]n2)coc2ccc(Cl)cc12	-0.1	-0.2	1.1	5.2
CC1(c2ccc3ccccc3c2)NC(=O)N(CC(=O)NCC(C)(C)N2CCOCC2)C1=O (centres undefined)	/	/	/	-8.8
Cc1ccc(CN2C(=O)C(C)Oc3ccccc32)cc1 (centres undefined)	-0.1	10.7	-0.3	-7.1
COCCN1C(=O)C(=O)/C(=C(/O)c2ccc(S(=O)(=O)N3CCOCC3)cc2)C1c1ccc(C(C)C)cc1 (centres undefined)	0.0	-1.9	0.9	/
O=C(NC(=S)Nc1ccc(N2CCCCC2)cc1)c1ccco1	0.1	-5.1	0.4	29.8
CCC(=O)Nc1cccc(NC(=S)NC(=O)c2cccs2)c1	0.3	1.2	0.5	79.3*
O=C(NCCc1ccc(Cl)cc1)c1n[nH]c2ccccc12	0.0	2.1	3.3	/
Cc1ccccc1NC(=O)COC(=O)c1ccc(S(C)(=O)=O)c([N+](=O)[O-])c1	0.4	-1.6	5.7	-93.6
C=CCN=c1scc(-c2ccccc2)n1/N=C/c1ccccn1	-0.4	0.2	-0.6	51.9*
CCn1cc([N+](=O)[O-])c(C(=O)Nc2nc(-c3ccc(C)c(C)c3)c(C)s2)n1	0.1	-2.3	0.4	61.3*
SMILES	Hsp70 activator	TNF death inh	zVAD death inh	HSF1 activator
CCCc1cc(=O)oc2c(CN3CCCC3)c(O)c(Cl)cc12	-0.2	-1.0	1.1	31.7
Fc1ccc(Oc2nc(-c3ccccc3)nnc2C(F)(F)F)cc1	-0.3	-5.0	-0.3	12.8
CCCCOC(=O)CCc1c(C)[nH]c(=O)c(C#N)c1C	-0.2	0.5	-0.1	-20.6
Cc1ccc(OCCOCCOc2cccc3cccnc23)c(Br)c1	0.1	5.2	0.1	76.6*
CCc1nnc(NC(=O)C(c2ccccc2)c2ccccc2)s1	/	/	/	-5.8
COc1ccc2oc(=O)c(-c3nc4ccccc4o3)cc2c1	0.1	0.0	0.0	0.8
O=C(Cc1cccs1)N/N=C/C(Br)=C/c1ccccc1	0.4	-0.8	0.1	105.7*
COc1ccc(-c2nc3cc([N+](=O)[O-])ccc3o2)cc1	0.3	-0.3	-0.3	58.9*
COCC(C)n1c(C)cc(C(=O)CSc2ncccn2)c1C (centres undefined)	-0.3	1.2	0.3	-11.9
Cc1cccc(Nc2nc3ccccc3s2)c1C	0.1	25.2	0.2	125.2*
CCOC(=O)Cc1csc(SCC(=O)Nc2cccc(Cl)c2)n1	-0.1	-2.5	-0.4	58.3*
CC(=O)Oc1ccccc1N(C(C)=O)S(=O)(=O)c1cccc([N+](=O)[O-])c1	-0.3	-0.9	0.9	2.4
COc1cccc(NC(=O)c2nnn(Cc3ccc(Br)cc3F)c2N)c1	0.1	2.8	-1.3	70.0*
